Assay results: PubChem BioAssay;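 active = fitted dose curve reaches 40% lysis signal rise at or below the highest valid concentration tested for that sample; inconclusive = flat fit between 30% and 70%, or poor curve fit; inactive = signal falls, stays flat within 30%, or no crossing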
Measured potencies and affinities stand elsewhere.

assay: C. neoformans lysis by adenylate kinase leakage – AK release luminescence, cherry-picks, dose response (AID 687000); conditions: 4 h, 100% = twice the neutral-control signal; series mostly up to 15 µM; lysis activity: at the top concentration;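 also: luminescent detection of adenylate kinase leaking from lysed yeast; 0% = median neutral control signal and 100% = double that signal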

Lysis activity, inactive:
Cc1ccc(N(CC(N)=O)S(=O)(=O)c2ccc(F)cc2)cc1 22.7% [at 16 µM]
C/C=C/c1ccc2c(c1)O[C@H](CN(C)S(=O)(=O)c1ccccc1)[C@H](C)CN([C@@H](C)CO)S2(=O)=O -9.07%
C[C@H]1CCCCO[C@H](CN(C)C(=O)c2ccncc2)[C@@H](C)CN([C@@H](C)CO)C(=O)c2cc(NC(=O)Cc3ccccc3)ccc2O1 -13.4%
CO[C@H](CN(C)Cc1ccc2c(c1)OCO2)[C@@H](C)CN(C(=O)c1ccccc1)[C@@H](C)CO 10.2%
C[C@H](CO)N1C[C@H](C)[C@H](CN(C)Cc2cccnc2)Oc2ncc(C#CC3(O)CCCC3)cc2C1=O -12.7%
O=C(C[C@H]1C=C[C@H](NC(=O)C2CCC2)[C@@H](CO)O1)NC1CCC1 9.85%
Cc1noc(C)c1S(=O)(=O)Nc1ccc2c(c1)CC(=O)N([C@@H](C)CO)C[C@@H](C)[C@@H](CN(C)S(=O)(=O)c1cccs1)O2 -1.81%
COc1ccccc1C(=O)Nc1ccc2c(c1)C(=O)N(C)C[C@@H](OC)[C@H](C)CN(C)[C@@H](C)CO2 32.1%
COc1ccccc1C(=O)N1C[C@H]2[C@@H](c3ccccc31)[C@@H](CO)N2C(=O)Cc1ccccc1 1.37%
CC(=O)NC[C@H]1[C@@H](c2ccc(C3=CCCC3)cc2)[C@@H](CO)N1C(=O)NC(C)C 5.44%
COCC(=O)Nc1ccc2c(c1)OC[C@@H](C)N(C(=O)Cc1cccnc1)C[C@H](C)[C@@H](OC)CN(C)C2=O -10.4%
C[C@@H]1CN([C@H](C)CO)C(=O)c2c(c3ccccc3n2C)-c2ccccc2CO[C@H]1CN(C)S(=O)(=O)c1cccs1 -0.083%
CNC(=O)C[C@@H]1CC[C@H]2[C@@H](COC[C@H](O)CN2C(=O)Nc2ccc3c(c2)OCO3)O1 0.621%
COC(=O)N(C)C[C@H]1OCc2cn(nn2)CCCC(=O)N([C@@H](C)CO)C[C@@H]1C 8.5%
CC(=O)NNC(=O)CSc1nnc(-c2ccccc2)c(-c2ccccc2)n1 -15%
CNC[C@@H]1OCCCC[C@H](C)Oc2ccc(NC(=O)Nc3ccc(F)cc3)cc2C(=O)N([C@@H](C)CO)C[C@H]1C 9.06%
CNC[C@H]1Oc2ccc(NC(=O)Cc3cn(C)c4ccccc34)cc2CC(=O)N([C@@H](C)CO)C[C@H]1C -15.4%
CCNC(=O)COc1cccc(C(=O)NCc2ccccc2)c1 -0.747%
O=C1CCC(C(=O)Nc2ccccc2)N1 (stereo not given) 2.43%
COc1ccc(C#Cc2ccc3c(c2)O[C@H](CN(C)C(=O)Nc2cccc(OC)c2)[C@H](C)CN([C@@H](C)CO)S3(=O)=O)cc1 -3.4%
C[C@@H]1CN([C@@H](C)CO)C(=O)c2cc(NC(=O)C3CCCCC3)ccc2O[C@@H](C)CCCCO[C@@H]1CN(C)C(=O)NC1CCCCC1 -6.48%
C[C@@H]1CN([C@@H](C)CO)C(=O)CCCn2nncc2CO[C@H]1CN(C)Cc1cccc(C(F)(F)F)c1 6.63%
CCCC#Cc1ccc2c(c1)O[C@@H](CN(C)C)[C@@H](C)CN([C@@H](C)CO)S2(=O)=O 3.09%
CCC(=O)N1[C@@H]2c3cccc(=O)n3C[C@H]1[C@H](CO)[C@H]2C(=O)NCc1ccccc1 -2.9%
C[C@@H]1CCCCO[C@@H](CN(C)S(=O)(=O)c2ccc(F)cc2)[C@@H](C)CN([C@@H](C)CO)C(=O)c2cc(NS(=O)(=O)c3ccc(F)cc3)ccc2O1 23.3%
C[C@@H]1CN([C@H](C)CO)C(=O)c2cc(-c3ccc(C#N)cc3)cnc2O[C@@H]1CN(C)C(=O)Nc1ccc(F)cc1 9%
COc1cccc(S(=O)(=O)N(C)C[C@H]2OCc3cnnn3CCCC(=O)N([C@H](C)CO)C[C@H]2C)c1 -0.227%
COc1ccccc1-c1ccc2c(c1)O[C@@H](CN(C)C(=O)c1cccnc1)[C@H](C)CN([C@@H](C)CO)S2(=O)=O 10.1%
CN1C(=O)c2cc(NS(=O)(=O)c3cccc(F)c3)ccc2OC[C@H]2O[C@H](CC(=O)O)CC[C@H]21 3%
COCCNC(=O)C[C@@H]1CC[C@@H]2[C@H](COC[C@@H](O)CN2S(=O)(=O)c2ccccc2C)O1 -15.1%
COc1cccc(S(=O)(=O)N2C[C@@H](O)COC[C@@H]3O[C@H](CC(=O)N4CCN(C)CC4)CC[C@H]32)c1 2.5%
Cc1cc(C)c(NC(=O)C(C)N2CCCCCC2)c(C)c1 (stereo not given) -0.295%
O=C(C[C@H]1C[C@H]2c3cc(NC(=O)C4CCC4)ccc3O[C@H]2[C@@H](CO)O1)NCc1cccc(F)c1 4.84% [at 13.5 µM]
CC(C)NC(=O)N(C)C[C@H]1OCCCC[C@@H](C)Oc2ccc(NC(=O)c3ccccc3)cc2C(=O)N([C@@H](C)CO)C[C@@H]1C -16.8%
COc1ccc(CN(C)C[C@@H]2Oc3ccc(NC(=O)C4CC4)cc3C(=O)N([C@H](C)CO)C[C@H]2C)cc1 -13.4%
C[C@H]1CN([C@@H](C)CO)S(=O)(=O)c2ccc(Br)cc2O[C@@H]1CN(C)S(=O)(=O)c1ccccc1F -6.21% [at 16 µM]
C[C@H]1CN([C@@H](C)CO)C(=O)Cc2cc(NC(=O)CCCCCC(=O)Nc3ccccc3N)ccc2O[C@H]1CN(C)C(=O)Nc1ccccc1 3.66%
C[C@H]1CN([C@@H](C)CO)C(=O)CCCn2nncc2CO[C@@H]1CN(C)Cc1cccc(C(F)(F)F)c1 -12%
C[C@H](CO)N1C[C@H](C)[C@H](CN(C)Cc2ccncc2)Oc2ccc(NC(=O)CCC(F)(F)F)cc2C1=O 6.45%
CC(=O)N1[C@H](CO)[C@H](c2ccc(-c3ccccc3)cc2)[C@H]1CNC(=O)C1CC1 -5%
